Screens as filed in PubChem BioAssay.
ssDAF12 agonist – activators of S. stercoralis DAF-12 nuclear receptor. 370,000 tested, 1% active. HEK293 ssDAF-12/GRIP1 lit1-tk-luc reporter, luminescence; % of 3 µM dafachronic acid response. activation, % at 6.8 µM. AID 652126;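 active means activation above the mean over all tested compounds plus 3 SD, cut at about 0.9% in these data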;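 further: 0% = DMSO-only wells and 100% = 3 µM delta7-dafachronic acid wells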
hgDAF12 agonist – activates the H. glycines DAF-12 receptor ligand-binding domain; 370,000 tested, 1.8% active; HEK293 GAL4-hgDAF12 UAS-luciferase reporter, agonist luminescence; normalized to butyrate control; AID 687014; activation, % at 6.8 µM;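 active means activation above a cutoff set at the mean of all screened compounds plus 3 SD, cut at about 10% in these data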;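 further: 0% = DMSO wells and 100% = sodium butyrate wells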
SMARCA2 activ – activators of SMARCA2 function; MG213 cells, MMTV-luciferase reporter, dexamethasone, overnight; activation, % at 9.1 µM; 370,000 tested, 1% active; AID 652017; in the data active means activation above about 7.8%;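 further: 0% = vehicle wells and 100% = reference activator wells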
hcDAF-12 act – activates DAF-12 receptor from parasite H. contortus | HEK293 hcDAF-12 lit1-tk-luc reporter, luminescence; 0% DMSO, 100% Δ7-dafachronic acid | activation, % at 6.8 µM | 370,000 tested, 1.4% active | AID 652067;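 active means activation above the mean of all tested compounds plus 3 SD, cut at about 5.5% in these data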;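 further: 100% = response to 3 µM Δ7-dafachronic acid high control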
DAX1 inh-1 – NR0B1 (DAX1) inhibition | P51843 | HEK293 Gal4-DAX1 luciferase reporter, luminescence | 340,000 tested, 0.99% active | AID 504766 | inhibition, % at 6.75 µM;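 active means inhibition above the mean over all tested compounds plus 3 SD, cut at about 4.2% in these data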;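 further: 0% = DAX1-transfected cells with DMSO and 100% = empty-vector control cells with DMSO; inhibition shows as a rise in luminescence from relieved DAX1 repression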
DAX1 inh-2 – DAX1 (NR0B1) inhibition, primary screen; HEK293T StAR-luciferase reporter, SF-1/DAX-1 repression relief; inhibition, % at 6.8 µM; 370,000 tested, 1.1% active; AID 652010;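 active means inhibition above the mean over all tested compounds plus 3 SD, cut at about 3.6% in these data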;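 further: 0% = DAX-1 cells with DMSO and 100% = cells lacking DAX-1 with DMSO; higher inhibition means more luminescence from relief of DAX-1 repression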
LXRb hcDAF ctr – activates human LXR-beta, counter-screen for hcDAF-12 agonists; shares compounds with hcDAF-12 act; HEK293 Gal4-LXR tk-luc reporter, luminescence, 24 h; normalized: DMSO 0%, positive control 100%; activation, % at 6.8 µM; AID 743027; 3,400 tested, under 10 active;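 active means mean percent activation of the reporter above a cutoff set as the average over tested compounds plus their standard deviation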
Target sequence (P55055 whole entry, looked up, the tested form may be a part): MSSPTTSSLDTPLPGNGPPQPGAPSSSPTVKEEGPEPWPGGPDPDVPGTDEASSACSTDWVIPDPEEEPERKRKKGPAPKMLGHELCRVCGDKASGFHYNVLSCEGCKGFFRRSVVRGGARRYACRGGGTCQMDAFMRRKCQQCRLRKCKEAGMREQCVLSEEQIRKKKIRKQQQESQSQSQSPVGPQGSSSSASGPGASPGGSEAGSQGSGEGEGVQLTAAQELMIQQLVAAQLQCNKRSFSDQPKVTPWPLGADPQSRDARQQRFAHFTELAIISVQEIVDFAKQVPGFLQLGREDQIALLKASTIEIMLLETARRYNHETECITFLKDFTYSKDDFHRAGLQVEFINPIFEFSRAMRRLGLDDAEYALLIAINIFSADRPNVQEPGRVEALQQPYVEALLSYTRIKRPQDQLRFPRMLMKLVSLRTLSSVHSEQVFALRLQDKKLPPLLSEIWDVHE
hcDAF12 conf – hcDAF-12 agonism, confirmation assay. HEK293 hcDAF-12 lit1-tk-luc reporter, luminescence; % of Δ7-dafachronic acid response. shares compounds with hcDAF-12 act. 3,400 tested, 61% active. activation, % at 6.8 µM;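 active means mean activation across triplicate tests above the threshold derived from the earlier primary screen, cut at about 5.5% in these data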;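 further: 0% = DMSO only wells and 100% = 3 µM Δ7-dafachronic acid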
Numbers without * were called inactive; x = no result shown. Shown are actives, neighbours in structure and some others; about 4.8% of the full set was active somewhere.

SMILES	ssDAF12 agonist	hgDAF12 agonist	SMARCA2 activ	hcDAF-12 act	DAX1 inh-1	DAX1 inh-2	LXRb hcDAF ctr	hcDAF12 conf
O=C(c1ccc(CNc2c(NC3CCCCC3)c(=O)c2=O)cc1)N1CCc2ccccc21	1.1*	8	-2	7.4*	1	0	0	1
Cc1ccccc1OCCCCn1cnc2ccccc21	-2	-5	-6	-3	-4	-2	x	x
COc1cccc2[nH]c(C(=O)NCCCN3CCCC3=O)cc12	0	2	-3	-3	0	0	x	x
Cc1ccc(C(=O)Nc2ccn(Cc3ccc(F)cc3)n2)o1	0	2	0	6.9*	2	1	0	3
CCCCn1c(N)c(N(CCOC)C(=O)c2cnc(C)cn2)c(=O)[nH]c1=O	-1	0	3	-1	3	2	x	x
CC(C)C[C@H]1CN(CCCC[C@H]2CNC(=O)C(=O)N2Cc2ccccc2)C(=O)C(=O)N1Cc1ccccc1	0	-1	-2	2	x	-1	x	x
COc1ccc(NC(=O)CCOc2ccccc2C)cc1S(=O)(=O)N1CCCCC1	-2	-6	-3	-3	-2	-6	x	x
Clc1ccc([C@H]2OC[C@@]3(CNCc4ccccc4)CS[C@H](c4ccc(Cl)cc4)N23)cc1	-2	-1	x	-1	x	x	x	x
N#CC1(Nc2ccc3ccccc3c2)CCCC1	0	9	0	6.9*	3	4.1*	0	7.0*
CCOC(=O)C/C(=N\Nc1ncnc2ccccc12)c1ccccc1	1	6	-1	11*	1	2	0	5
Fc1ccc(OCc2nnc(-c3ccccc3Br)o2)c(Cl)c1	0	11*	6	7.1*	1	1	1	3
N/C(=N\OC(=O)c1ccc(Cl)cc1[N+](=O)[O-])c1ccccn1	0	12*	5	8.6*	3	1	1	2
O=C(CC(Nc1cccc(Cl)c1Cl)C(=O)OCC(=O)c1cccs1)c1ccccc1 (stereo not given)	0	3	-1	7.4*	1	0	0	3
CCCn1c(/C=C/c2ccccc2)nc2ccccc21	0	11*	2	6.6*	1	3.6*	1	7.9*
Cc1ccc2nc(-c3ccc(N)cc3)sc2c1	1.6*	9	3	11*	x	4.2*	2	13*
CC1CCCN(C(=O)CNC(=O)c2sc3ccccc3c2Cl)C1 (stereo not given)	0	6	1	2	1	3	x	x
CN(C(=O)Nc1ccc(Cl)cc1Cl)[C@H]1c2cc(Br)ccc2OC[C@H]1CO	-1	-3	-5	-2	0	-1	x	x
CCCCNC(=O)CSc1nc(CCC)nc2ccccc12	-2	-3	-4	-3	-1	1	x	x
C/C(=C\C(=S)Nc1ccccc1)Nc1ccccc1	0	5	1	9.6*	0	0	0	6.1*
C[C@H](CO)N1C[C@H](C)[C@@H](CN(C)C(=O)c2ccc(N3CCN(C)CC3)cc2)OCc2cnnn2CCCC1=O	0	-3	-5	1	x	4	x	x
O=C(Nc1ccsc1C(=O)O)c1cccc(Oc2ccccc2)c1	0	13*	6	7.8*	0	2	1	7.3*
COc1cc(C(=O)N/C(=C\c2cn(S(=O)(=O)N(C)C)c3ccccc23)C(=O)NCCCO)cc(OC)c1OC	-1	1	1	0	1	0	x	x
O=C(Cc1ccc(Cl)c(Cl)c1)N1CCOCC1	-1	1	-2	-2	0	0	x	x
Clc1ccc(/C=C/c2nc3ccccc3[nH]2)c(Cl)c1	1.2*	9	0	12*	-3	3	2	17*
Cc1ccc(NC(=S)N2CCCC(CO)C2)c(C)c1 (stereo not given)	0	11*	2	6.9*	2	2	0	2
SMILES	ssDAF12 agonist	hgDAF12 agonist	SMARCA2 activ	hcDAF-12 act	DAX1 inh-1	DAX1 inh-2	LXRb hcDAF ctr	hcDAF12 conf
C/C(=N\Nc1nc2ccccc2[nH]1)c1ccc(C)o1	2.2*	8	3	7.5*	0	1	0	8.6*
O=C(Nc1ccccc1)Nc1cccc(Cl)c1Cl	-1	6	-3	7.3*	3	0	0	2
COCCN1C(=O)c2ccccc2C1c1nc2ccccc2[nH]1 (stereo not given)	-1	0	-4	0	x	0	x	x
COc1ccc(NC(=O)c2cc(-c3cccc(OC)c3)on2)cc1	0	-2	-1	0	0	0	x	x
O=C(OCCN1CCCCC1)c1cccc(Cl)c1	-1	-1	1	-2	-1	0	x	x
Cn1cc(C2(c3c[nH]c4ccccc34)CCN(C(=O)OC(C)(C)C)CC2)c2ccccc21	0	3	-3	4	x	-2	x	x
O=C(NCC1CCCO1)c1cc2cc(F)ccc2[nH]1 (stereo not given)	0	2	5	7.1*	1	0	0	4
Cc1ccc(C(C[N+](=O)[O-])Sc2ccc(N)cc2)cc1 (stereo not given)	-1	0	-2	1	2	0	x	x
CC(=O)C1=C(O)C(=O)N(CCc2c[nH]c3ccccc23)C1c1ccccc1 (stereo not given)	-1	5	-2	-1	4	0	x	x
C/C(=N\Nc1nc2c(s1)CCCC2)c1ccccc1	1.4*	6	3	7.4*	3	2	1	11*
O=C(Nc1ccncc1)Nc1cccc(Cl)c1Cl	-1	0	-3	-3	-1	-2	x	x
CC(CSC(=O)c1ccccc1)C(=O)N1c2ccccc2CC1C(=O)O (stereo not given)	1	5	-2	7.5*	x	0	0	5
CCC(=O)Nc1cc2nn(-c3ccccc3)nc2cc1Cl	0	8	2	7.3*	1	2	2	13*
O=[N+]([O-])c1ccc(N/N=C/c2cccnc2)cc1	-1	7	-1	0	2	-1	x	x
Cc1[nH]c2ccccc2c1C1=NNC(=Nc2ccc(F)cc2)SC1	0	0	0	7.1*	4.4*	-1	0	1
COC(=O)c1c[nH]n2c(=O)c(Cl)c(C)nc12	-1	1	0	8.7*	3	0	0	2
Cc1ccnn1CC(=O)N/N=C/c1cn[nH]c1-c1ccccc1	0	-1	2	1	0	-1	x	x
CCCC(C)NC(=O)Cc1ccccc1[N+](=O)[O-] (stereo not given)	1.1*	3	-1	7.3*	1	1	0	5.9*
